Test [1] is described as follows: NCI Yeast Anticancer Drug Screen. Data for the rad50 strain (AID 155).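 Further: 0% = growth of vehicle-only cultures of the same strain.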 Conditions: S. cerevisiae rad50 strain growth inhibition, active compounds read high. In short, it runs like this:
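Readout: growth inhibition relative to vehicle-treated cultures. Compound exposure was carried out in a genetically defined yeast strain deficient in DNA damage repair.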

Test [2] in a line: NCI Yeast Anticancer Drug Screen. Data for the mec2-1 strain (AID 157). Particulars: S. cerevisiae mec2-1 strain, active compounds read high. In short, it runs like this: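 Each compound was tested on mec2-1 yeast, a strain altered in DNA damage repair or cell cycle control. Growth inhibition is reported relative to vehicle.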
The nature of test [3]: NCI Yeast Anticancer Drug Screen. Data for the sgs1 mgt1 strain (AID 161).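 Further: 0% = growth of cultures given vehicle only.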 Particulars: S. cerevisiae sgs1 mgt1 strain, active compounds read high. In short, it runs like this:
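Genetically altered yeast, compound exposure, growth inhibition relative to vehicle.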

The nature of test [4]: NCI Yeast Anticancer Drug Screen. Data for the cln2 rad14 strain (AID 165).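 Further: 0% = growth equal to vehicle treated cultures.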 Conditions: S. cerevisiae cln2 rad14 strain, active compounds read high. Put shortly:
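Test compounds were added to cln2 rad14 yeast cultures; inhibition of growth was then determined by comparison with vehicle treatment.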

Test [5] in a line: NCI Yeast Anticancer Drug Screen. Data for the bub3 strain (AID 167). Conditions: S. cerevisiae bub3 mutant strain, active compounds read high. Put shortly:
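Readout: yeast growth inhibition, expressed relative to vehicle-only wells. The test organism is a mutant strain from a panel with lesions in DNA repair or checkpoint genes.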

The nature of test [6]: NCI Yeast Anticancer Drug Screen. Data for the mlh1 rad18 strain (AID 175). Conditions: S. cerevisiae mlh1 rad18 strain growth inhibition, active compounds read high. Put shortly: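 Inhibition values reflect reduced growth of mutant yeast versus vehicle-treated controls following compound exposure; the mutations affect DNA damage repair.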
Where [7] appears, read: at 5.0 µM (retest, dose inferred, filed as 0.5).
Setting [8] is: at 50.0 µM (retest, dose inferred, filed as 5.0).

The panel holds about 79,000 compounds, 15% with a hit somewhere; the sample as a whole holds those more often. A number with no mark means an inactive call. Calls of active or inactive are those of the source. No stated cut-off is given here; in the data, active means growth inhibition above about 70%; inactive means the rest.

Regarding `O=C(NC(=O)C(F)(F)F)Nc1ccc(Cl)cc1`, the growth inhibition in test [1] (setting [7]) is 1%; in test [1] (setting [8]), 0%; in test [1] (at 50.0 µM), -35.8%; in test [2] (setting [7]), -2%; in test [2] (setting [8]), -8%; in test [2] (at 50.0 µM), -1.15%. The growth inhibition in test [3] (setting [7]) is 1%; in test [3] (setting [8]), 1%; in test [3] (at 50.0 µM), 9.75%; in test [4] (setting [7]), 4%; in test [4] (setting [8]) it was 0%; in test [4] (at 50.0 µM), 57.1%. Moreover, the growth inhibition was -1% in test [5] (setting [7]); -2% in test [5] (setting [8]); 18.9% in test [5] (at 50.0 µM); -1% in test [6] (setting [7]); -1% in test [6] (setting [8]); 0.8% in test [6] (at 50.0 µM).

Consider `CC(=O)c1nc2ccccc2n1C(C)C(=O)c1ccccc1` (stereo not given), for which the growth inhibition is 39% in test [1] (setting [7]); 37% in test [1] (setting [8]); 16.9% in test [1] (at 50.0 µM); 23% in test [2] (setting [7]); 34% in test [2] (setting [8]); 21.6% in test [2] (at 50.0 µM). The growth inhibition was 18% in test [3] (setting [7]); 74% (active) in test [3] (setting [8]); 68.4% in test [3] (at 50.0 µM); 33% in test [4] (setting [7]); 24% in test [4] (setting [8]); 6.15% in test [4] (at 50.0 µM). The growth inhibition is -7% in test [5] (setting [7]); 35% in test [5] (setting [8]); 37.5% in test [5] (at 50.0 µM); 18% in test [6] (setting [7]); 30% in test [6] (setting [8]); -1.7% in test [6] (at 50.0 µM).

On to `CCOC(=O)/C(C#N)=C/c1ccccc1Br`, for which the growth inhibition in test [1] (setting [7]) is 11%; in test [1] (setting [8]), 18%; in test [1] (at 50.0 µM), 50%; in test [2] (setting [7]), -19%; in test [2] (setting [8]), 3%; in test [2] (at 50.0 µM), 20.4%. Further, the growth inhibition in test [3] (setting [7]) is 7%; in test [3] (setting [8]) it was 13%; in test [3] (at 50.0 µM), -0.75%; in test [4] (setting [7]) it was 39%; in test [4] (setting [8]), 17%; in test [4] (at 50.0 µM), 3.6%. The growth inhibition in test [5] (setting [7]) is 31%; in test [5] (setting [8]) it was 20%; in test [5] (at 50.0 µM), 1.2%; in test [6] (setting [7]), -9%; in test [6] (setting [8]) it was -4%; in test [6] (at 50.0 µM), 6.6%.

With `N=C(N)c1ccc(-c2ccc(-c3ccc(C(=N)N)cc3)o2)cc1`, the growth inhibition in test [1] (setting [7]) is 17%; in test [1] (setting [8]) it was 88% (active); in test [1] (at 50.0 µM) it was 94.8% (active); in test [2] (setting [7]) it was -6%; in test [2] (setting [8]), 52%; in test [2] (at 50.0 µM), 89% (active). Further, the growth inhibition in test [3] (setting [7]) is 1%; in test [3] (setting [8]) it was 61%; in test [3] (at 50.0 µM), 90.3% (active); in test [4] (setting [7]) it was -2%; in test [4] (setting [8]), 35%; in test [4] (at 50.0 µM), 75.5% (active). Further, the growth inhibition was 4% in test [5] (setting [7]); 62% in test [5] (setting [8]); 92.8% (active) in test [5] (at 50.0 µM); -10% in test [6] (setting [7]); 76% (active) in test [6] (setting [8]); 92.2% (active) in test [6] (at 50.0 µM).

`COC(=O)CCC(NC(=S)N/N=C(\C)c1cnc2ccccc2n1)C(=O)OC` (stereo not given): the growth inhibition in test [1] (setting [7]) is 12%; in test [1] (setting [8]), 12%; in test [1] (at 50.0 µM) it was 34.1%; in test [2] (setting [7]), 1%; in test [2] (setting [8]), 1%; in test [2] (at 50.0 µM) it was 16.2%. Also, the growth inhibition in test [3] (setting [7]) is -5%; in test [3] (setting [8]), -5%; in test [3] (at 50.0 µM) it was 67.1%; in test [4] (setting [7]) it was 10%; in test [4] (setting [8]) it was 10%; in test [4] (at 50.0 µM), 11.1%. Moreover, the growth inhibition in test [5] (setting [7]) was 12%; in test [5] (setting [8]), 12%; in test [5] (at 50.0 µM), 26.8%; in test [6] (setting [7]), 15%; in test [6] (setting [8]), 15%; in test [6] (at 50.0 µM), 31.4%.

Regarding `COc1ccc2nc3cc(Cl)ccc3c(Nc3ccc(S(N)(=O)=O)cc3)c2c1`, the growth inhibition was 0% in test [1] (setting [7]); 17% in test [1] (setting [8]); 37.5% in test [1] (at 50.0 µM); 0% in test [2] (setting [7]); 9% in test [2] (setting [8]); -11.4% in test [2] (at 50.0 µM). Moreover, the growth inhibition was 0% in test [3] (setting [7]); 5% in test [3] (setting [8]); -6.05% in test [3] (at 50.0 µM); 9% in test [4] (setting [7]); 3% in test [4] (setting [8]); -8.25% in test [4] (at 50.0 µM). The growth inhibition in test [5] (setting [7]) was -1%; in test [5] (setting [8]) it was 2%; in test [5] (at 50.0 µM), -11.4%; in test [6] (setting [7]), 1%; in test [6] (setting [8]), 2%; in test [6] (at 50.0 µM), -6.5%.

With `CN(C)CCCC(C#N)(CCCN(C)C)c1ccccc1`, the growth inhibition in test [1] (setting [7]) was 15%; in test [1] (setting [8]) it was -2%; in test [1] (at 50.0 µM), 15%; in test [2] (setting [7]), -1%; in test [2] (setting [8]), 5%; in test [2] (at 50.0 µM) it was -2.05%. Besides, the growth inhibition in test [3] (setting [7]) is 6%; in test [3] (setting [8]), 0%; in test [3] (at 50.0 µM) it was 10.6%; in test [4] (setting [7]), -2%; in test [4] (setting [8]) it was 6%; in test [4] (at 50.0 µM), -51.6%. Further, the growth inhibition in test [5] (setting [7]) was -3%; in test [5] (setting [8]) it was -1%; in test [5] (at 50.0 µM) it was -18.5%; in test [6] (setting [7]) it was -3%; in test [6] (setting [8]), 8%; in test [6] (at 50.0 µM), 31.4%.

Turning to `O=[N+]([O-])c1ccc(-c2ccccc2Cl)c([N+](=O)[O-])c1`, the growth inhibition is 2% in test [1] (setting [7]); 95% (active) in test [1] (setting [8]); 95.8% (active) in test [1] (at 50.0 µM); -7% in test [2] (setting [7]); 92% (active) in test [2] (setting [8]); 95.7% (active) in test [2] (at 50.0 µM). Further, the growth inhibition in test [3] (setting [7]) was 6%; in test [3] (setting [8]) it was 96% (active); in test [3] (at 50.0 µM), 91.2% (active); in test [4] (setting [7]), -8%; in test [4] (setting [8]), 83% (active); in test [4] (at 50.0 µM), 80.1% (active). For the same compound, the growth inhibition in test [5] (setting [7]) is -6%; in test [5] (setting [8]), 93% (active); in test [5] (at 50.0 µM), 95.8% (active); in test [6] (setting [7]) it was 5%; in test [6] (setting [8]) it was 97% (active); in test [6] (at 50.0 µM) it was 93.7% (active).

Turning to `c1cc(SSc2ccncc2)ccn1`, the growth inhibition in test [1] (setting [7]) was 47%; in test [1] (setting [8]), 100% (active); in test [1] (at 50.0 µM), 51.1%; in test [2] (setting [7]), 50%; in test [2] (setting [8]), 100% (active); in test [2] (at 50.0 µM), 85.5% (active). The growth inhibition in test [3] (setting [7]) was 55%; in test [3] (setting [8]), 100% (active); in test [3] (at 50.0 µM), 56.8%; in test [4] (setting [7]), 34%; in test [4] (setting [8]), 97% (active); in test [4] (at 50.0 µM) it was 42%. The growth inhibition is 45% in test [5] (setting [7]); 69% in test [5] (setting [8]); 92.6% (active) in test [5] (at 50.0 µM); 65% in test [6] (setting [7]); 100% (active) in test [6] (setting [8]); 82.1% (active) in test [6] (at 50.0 µM).

Turning to `OB1c2ccccc2CCc2ccccc21`, the growth inhibition in test [1] (setting [7]) was -4%; in test [1] (setting [8]), 99% (active); in test [1] (at 50.0 µM), 99.3% (active); in test [2] (setting [7]) it was -7%; in test [2] (setting [8]) it was 99% (active); in test [2] (at 50.0 µM) it was 99.5% (active). Besides, the growth inhibition in test [3] (setting [7]) was -4%; in test [3] (setting [8]) it was 99% (active); in test [3] (at 50.0 µM), 99.5% (active); in test [4] (setting [7]) it was -13%; in test [4] (setting [8]), 98% (active); in test [4] (at 50.0 µM), 96.6% (active). Also, the growth inhibition in test [5] (setting [7]) is -25%; in test [5] (setting [8]), 99% (active); in test [5] (at 50.0 µM), 99.2% (active); in test [6] (setting [7]) it was -2%; in test [6] (setting [8]), 99% (active); in test [6] (at 50.0 µM), 99% (active).

The values above are taken from PubChem BioAssay (NCI).
